# Measured values from PubChem BioAssay (NCI).
# The panel holds about 79,000 compounds, 15% with a hit somewhere; the sample as a whole holds those more often. Values without a mark were called inactive. The source made the active and inactive calls. Rule as the data show it: active = growth inhibition above about 70%; inactive = the rest.
# Key:
# [1] = NCI Yeast Anticancer Drug Screen. Data for the rad50 strain (AID 155);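 also: 0% = growth of vehicle-only cultures of the same strain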; details: S. cerevisiae rad50 strain growth inhibition; at 50.0 µM; active compounds read high
# Method in brief: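 Readout: growth inhibition relative to vehicle-treated cultures. Compound exposure was carried out in a genetically defined yeast strain deficient in DNA damage repair.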
# [2] = NCI Yeast Anticancer Drug Screen. Data for the mec2-1 strain (AID 157); details: S. cerevisiae mec2-1 strain, at 50.0 µM, active compounds read high
# Method in brief: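 Compounds were applied to mec2-1 yeast cells. Their growth was then compared with that of vehicle-treated cultures to give growth inhibition.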
# [3] = NCI Yeast Anticancer Drug Screen. Data for the sgs1 mgt1 strain (AID 161);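 also: 0% = growth of cultures given vehicle only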; details: S. cerevisiae sgs1 mgt1 strain, at 50.0 µM, active compounds read high
# Method in brief: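 This yeast growth screen uses a strain with defined DNA-repair lesions; compound-treated growth is compared with vehicle-treated growth.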
# [4] = NCI Yeast Anticancer Drug Screen. Data for the cln2 rad14 strain (AID 165);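 also: 0% = growth equal to vehicle treated cultures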; details: S. cerevisiae cln2 rad14 strain, at 50.0 µM, active compounds read high
# Method in brief: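 Strain: cln2 rad14 yeast, altered in cell cycle control and DNA damage repair. Read-out: growth inhibition vs vehicle.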
# [5] = NCI Yeast Anticancer Drug Screen. Data for the mlh1 rad18 strain (AID 175); details: S. cerevisiae mlh1 rad18 strain growth inhibition; at 50.0 µM; active compounds read high
# Method in brief: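 A repair-deficient yeast strain is exposed to test compound, and growth is scored relative to vehicle-treated controls.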
# [6] = NCI Yeast Anticancer Drug Screen. Data for the bub3 strain (AID 167); details: S. cerevisiae bub3 mutant strain, at 50.0 µM, active compounds read high
# Method in brief: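 Readout: yeast growth inhibition, expressed relative to vehicle-only wells. The test organism is a mutant strain from a panel with lesions in DNA repair or checkpoint genes.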
Compound,growth inhibition [1],growth inhibition [2] [%],growth inhibition [3] [%],growth inhibition [4],growth inhibition [5],growth inhibition [6]
O=C(O)C1=C(C(=O)Nc2ccc(NC(=O)C3=C(C(=O)O)C4C=CC3C4)cc2)C2C=CC1C2,-0.75%,-0.35,-6.3,-28.4%,9.95%,
CCCCCCNC(C)=O,13.6%,5.7,11.9,5.7%,-0.55%,
CCCCCCN(C(=O)Oc1ccccc1)C(C#N)c1ccccc1 (stereo not given),0.1%,5.55,-16.8,-14.7%,-20.2%,
Cn1cc(C(=O)C2CCCCC2)ccc1=O,,,,15.9%,,
OCC1OC(O)C(CO)OC1O (stereo not given),16.1%,,3.7,40.2%,-5.2%,22.2%
O=S(=O)([O-])Sn1c(-c2ccccc2)c[n+]2ccccc12,11.8%,,13.9,14.2%,10.8%,12.1%
COc1cc(C)cc(O)c1C=O,9.9%,,-0.1,-17.1%,3.45%,-0.2%
CC12CCC3c4ccc(Cc5ccc([N+](=O)[O-])cc5)cc4CCC3C1CCC2=O (stereo not given),32.6%,,10.8,19.7%,25.6%,1.05%
CC(=O)C1(C(C)=O)OC2c3ccccc3C=CN2C=C1C=O (stereo not given),6.6%,,14.6,4.45%,11.1%,6.05%
O=C(/C=C(/CC(=O)c1ccccc1)C(=O)c1ccccc1)c1ccccc1,-13.1%,,-11.2,-22.1%,-30.8%,-10.5%
NC1=C(O)C(=O)C(c2ccc3c(c2)CCC3)O1 (stereo not given),-24.5%,,-22.4,-12.6%,-9.1%,-14%
CC(=O)C1(C)OC(c2ccccc2)=NC1=S (stereo not given),7.4%,,7.55,14.9%,9.35%,-5.1%
COc1cccc(C2=NC(C(C)C)CO2)c1OC (stereo not given),-11.3%,,-15.8,19.9%,-4.35%,-8.35%
Cc1ccc(C(=O)Nc2ccc(CP(=O)(O)O)cc2CP(=O)(O)O)cc1NC(=O)c1cccc(N)c1,-7.3%,,4.4,,-1.25%,0.8%
CC(C)C1c2ccccc2C(=O)C1C(N)=O (stereo not given),-16.9%,,-12.8,-22.6%,-10.4%,-4.55%
CCOC(=O)C(=CNC(=S)Nc1ccccc1)C(=O)OCC,-24.9%,,-23.8,-17.1%,2.2%,-13.7%
CC(=O)OCc1cc2c(cc1CNCc1ccccc1)OCO2,12.5%,,7.25,-31.4%,7.25%,5%
O=C(NCCCCCCNC(=O)N1CCCCC1)c1cccnc1,-7.8%,,-3.65,-27.2%,-33.6%,13.3%
Nc1ccc(C(=O)N/N=C/c2ccc(Cl)cc2Cl)cc1,27%,,11.9,8%,-5.75%,13.1%
CCCC[P+](CCCC)(CCCC)c1ccccc1,-12.7%,,-0.05,-32.1%,-1.4%,-8.95%
O=C1NC(=O)c2c1c1cnn(-c3ccccc3)c1n1cccc21,15.1%,,25.2,-67%,17.7%,1.2%
CCOC(=O)C(C(=O)OCC)C(C(=O)OCC)(C(=O)OCC)C(C(=O)OCC)C(=O)OCC,-15.2%,,1.85,-3.55%,-19.9%,-3.65%

Compound,growth inhibition [1],growth inhibition [2] [%],growth inhibition [3] [%],growth inhibition [4],growth inhibition [5],growth inhibition [6]
CC1(C)NC(=S)NC1=S,5.4%,,-13.9,-26.9%,-4.35%,-4.45%
CCOCC(=O)O,-15.1%,,9.15,-32.2%,-1.25%,39.2%
C[N+](C)(C)C12CCCC1S(=O)(=O)C2 (stereo not given),4.95%,,9.3,-7.5%,16.6%,-7.45%
CCCCCCCCCCCCCCCCCCSCCCCCCCCCCCCCCCCCC,25.1%,,-16.9,-20.4%,-17.6%,-2.55%
COc1ccc(N2C(=O)C3c4[nH]c5ccccc5c4C4CC(C)(C)CC(C)(C)C4C3C2=O)cc1 (stereo not given),35.9%,,13.3,-13.1%,8.65%,33.1%
COc1ccc(N=NN(C(C)=O)c2ccccc2)cc1,2.85%,,35.5,-5.75%,19.1%,-1%
NCCCNC1CCCCC1,8.8%,,2.55,-0.45%,12.8%,1.7%
CC(C)c1ccccc1N1C(=O)CC(Sc2ccccc2N)C1=O (stereo not given),-5.45%,,-9.25,-28.6%,3.8%,0.15%
NC(=O)CNCC1Cc2ccccc21 (stereo not given),21.8%,,0.1,-16.4%,7.45%,4.6%
CCOC(=O)C(F)C(C)=O (stereo not given),92% (active),,56.2,97.4% (active),91.8% (active),99.5% (active)
COc1c2ccoc2c(S(=O)(=O)Nc2ccc(Cl)cc2)c2oc(C)cc(=O)c12,4.7%,,-13.9,-8.15%,-24.8%,-11.8%
COc1nc2cc3c(cc2n2cccc12)oc1ccccc13,11.9%,,-4,12.2%,-2.65%,-1.75%
O=NN(CCF)C(=O)N[C@H]1CCCC[C@H]1O,-15.7%,,-27.1,2.75%,1.45%,-15.9%
Cc1nn(C(=O)Cc2ccccc2)c2c1C(c1ccc(O)cc1O)SC(N)=N2 (stereo not given),-38.9%,,-35.5,0.8%,-36.5%,-15.6%
CC1CCC2C1(C)CCC1C2(C)CCC2(C)C3CC(C)(C)CCC3(C)CCC12C (stereo not given),-9.45%,,-12.8,1.6%,-11.2%,-26.4%
CCOC(=O)c1ccc(NC(=O)/C=C/C(=O)O)cc1,-20.2%,,-2.9,-3.3%,-15.3%,-9.7%
Cc1nc(Nc2ccc([N+](=O)[O-])cc2)sc1C(=O)/C=C/c1ccc(N(C)C)cc1,5.1%,,5.6,16.2%,-1.1%,18.6%
Cc1nc(NCc2ccco2)nc(NCc2ccco2)c1[N+](=O)[O-],-14.7%,,-5.85,-22.6%,-13.1%,27.7%
CC(=O)CCCC(CC(C)O)[Si](C)(C)C (stereo not given),-43.6%,,-1.05,-14.2%,-23.6%,-8.45%
CCCCC1CC(c2ccc(Cl)cc2)=NO1 (stereo not given),26.9%,,16.6,-1.55%,20.2%,3.75%
OC(CN1CCc2ccccc2C1)c1ccccc1 (stereo not given),42.5%,,49,27%,35.8%,39.4%
